Consider 33 compounds from PubChem BioAssay AID977624 (Broad Institute, 2014).

In all, about 1,800 compounds went through this assay and fewer than 10 were called active. About 44% were inconclusive and are not listed. A selection follows. A number with no mark means an inactive call.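 Rule for the calls: active = compound lowering the normal-ribosome reporter at least twice as much as the humanized-ribosome reporter, growth loss under a set limit; inconclusive = no clear call, values can overlap the other calls; inactive = the rest.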

The nature of this assay: wild-type E. coli growth inhibition versus h34 humanized strain – h34 mutant RFP, wild-type GFP, cherry-pick, dose response (AID 977624). The conditions noted are these: fluorescence, 24 h; series mostly up to 50 µM; activity change, negative = inhibition: at the top concentration.
As for `COc1cccc(NC(=O)c2ccc(C(=O)c3ccccc3)o2)c1`, the “activity change, negative = inhibition” value is -3.61. `COc1ccc(C(=O)C2CCCN(C(=O)c3noc4c3CCCC4)C2)cc1F` (stereo not drawn): the “activity change, negative = inhibition” value is 9.37. In the case of `COc1ccc(C(=O)N(c2ccccc2)c2nccc3ccccc23)cc1OC` it was 6.84; in that of `COc1ccc(C2CC(=O)CCN2S(=O)(=O)c2ccc(C)cc2)cc1` (stereo not drawn), -6.06; in that of `O=C(NCc1ccc(S(=O)(=O)Nc2ccccc2Cl)s1)c1ccccc1`, 3.75.

For `Cc1ccc(C)c(-c2[nH]ncc2CN2CCCC(CO)(Cc3ccccc3C)C2)c1` (stereo not drawn), the “activity change, negative = inhibition” value was 0.321. To `Cc1nn(-c2cccc(Cl)c2)nc1C(=O)O` belongs -8.21. `CC1CCN(c2ccc3nnc(CCC(=O)Nc4cccc(F)c4)n3n2)CC1`: the “activity change, negative = inhibition” value is -8.21. In the case of `O=C1c2ccccc2NC(c2ccc(-c3cccc([N+](=O)[O-])c3)o2)N1O` (stereo not drawn) it was -11.5. To `COc1ccc(OC)c(-c2csc(NC(=O)C3COc4ccccc4O3)n2)c1` (stereo not drawn) belongs -3.69. In the case of `COc1ccc(-n2nc3cc(N)c(Br)cc3n2)cc1` it was -3.96; in that of `CN1C(=O)c2cc(NC(=O)c3cccc(F)c3)ccc2OC[C@H]2O[C@@H](CC(=O)N3CCc4ccccc4C3)CC[C@@H]21`, -5.65. As to `Brc1cc2c(cc1Br)OCCOCCOCCO2`, the “activity change, negative = inhibition” value was 3.87.

On to `COC(=O)CC#C[C@H](C)[C@@H](NS(=O)(=O)c1ccc([N+](=O)[O-])cc1)C(C)(C)C`, for which the “activity change, negative = inhibition” value is 14.2. With `Cc1cc(C(=O)NCCC2=CCCCC2)ccc1[N+](=O)[O-]`, the “activity change, negative = inhibition” value was -3.82. As for `CN(C)S(=O)(=O)c1ccc(Cl)c(C(=O)OCC(=O)NC(=O)c2cccn2C)c1`, the “activity change, negative = inhibition” value was 7.26.

For `COC(=O)c1cc(S(=O)(=O)NCc2ccc3c(c2)OCO3)cn1C`, the “activity change, negative = inhibition” value is 0.059. As to `Cc1ccc(-c2cc(-c3ccc(C)cc3)[n+](-c3ccc(C(=O)[O-])cc3)c(-c3ccc(C)cc3)c2)cc1`, the “activity change, negative = inhibition” value was 11.

Turning to `CC(=O)Nc1ccc(NS(=O)(=O)c2ccc(Cl)s2)cc1`, the “activity change, negative = inhibition” value was 2.3. Regarding `CN(c1ccc(C(=O)NCc2cccs2)cc1)S(=O)(=O)c1ccccc1`, the “activity change, negative = inhibition” value was -3. For `CCn1nc(C(=O)OCc2cccc(S(=O)(=O)N(C)C)c2)c2ccccc2c1=O`, the “activity change, negative = inhibition” value was 3.66. To `COc1cccc(NC(=O)CSc2nc3c(sc4ccccc43)c(=O)n2CCN(C)C)c1` belongs 10.7; to `O=C(CC1C(=O)NCCN1CC1CCCCC1)NCc1ccc(F)cc1F` (stereo not drawn), 5.47. With `CC(=O)N1CCN(c2nc(-c3cccs3)nc3ccccc23)CC1`, the “activity change, negative = inhibition” value is -6.03.

Consider `COc1ccc(NC(=O)c2sccc2-n2cccc2)cc1`, for which the “activity change, negative = inhibition” value was 7.88. To `O=C(Cc1ccc(NC(=O)C2CCCN(C(=O)CCc3ccccc3)C2)cc1)Nc1cccc(C(=O)N2CCCC2)c1` (stereo not drawn) belongs 2.02; to `COc1ccc(Nc2nc(NCCO)nc(N3CCCC3)n2)cc1`, -2.08; to `CC(C)[C@H](NC(=O)c1ccc([N+](=O)[O-])cc1Cl)C(=O)N1CCN(C/C=C/c2ccccc2)CC1`, -11.6.

As for `COc1ccccc1NC(=O)CN1CCSc2ccccc21`, the “activity change, negative = inhibition” value is -10.7. To `O=C(NCc1ccccc1Cl)[C@H]1CCCN1C(=O)[C@H]1CCCN1C(=O)c1cccc2ccccc12` belongs 0.914. In the case of `CC1(C(=O)Nc2ccc3c(c2)OCCO3)CSCC(=O)N1CCOc1ccccc1` (stereo not drawn) it was 6.15; in that of `O=S(=O)(c1cnc(Cl)c(Cl)c1)N1CCCc2ccccc21`, 2.93.

For the compound `CCOC(=O)C1(CCCc2ccccc2)CCN(C(=O)CCn2cncn2)CC1`, the “activity change, negative = inhibition” value is 11.3.
